These results are taken from PubChem BioAssay (NCI).

Compounds without any hit were thinned out: in the full panel of roughly 79,000, 15% have a hit. Values without a mark were called inactive. Calls of active or inactive are those of the source. No stated cut-off is given here; in the data, active means growth inhibition above about 70%; inactive means the rest.

The assay can be described thus: NCI Yeast Anticancer Drug Screen. Data for the sgs1 mgt1 strain (AID 161).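 Further: 0% = growth of cultures given vehicle only.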 As to conditions: S. cerevisiae sgs1 mgt1 strain, at 50.0 µM, active compounds read high. In a few lines: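 Genetically altered yeast, compound exposure, growth inhibition relative to vehicle.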
As for `COc1ccc2[nH]c3c(c2c1)-c1ncncc1CC3`, the growth inhibition was -3.7%.
Regarding `CN(C)c1ccc(/C=C(/NC(=O)c2ccccc2)C(N)=O)cc1`, the growth inhibition was 8.95%.
Turning to `OC(C1COCO1)C1OCOC1C1COCO1` (stereo not given), the growth inhibition was 3.2%.
As for `C/C(=N/O)c1ccc(C(F)(F)F)cc1`, the figure is -18.8%; as for `O=C1c2ccccc2-c2nc3cc4ccccc4cc3nc21`, 22.5%; as for `CCOP(=O)(OCC)C(Cc1ccc(OC)c(OC)c1)N=C(c1ccccc1)c1ccccc1` (stereo not given), -12.2%.
Consider `CCOC(=O)N1CCN(c2c(N)nc(C)[nH]c2=O)CC1`, for which the growth inhibition was -55.3%.
For the compound `Cn1c(-c2ccc(Br)cc2)cc2[nH]c(=S)nc(N)c2c1=O`, the growth inhibition is -14%.
As for `Cc1ccc(C)c(NS(=O)(=O)c2ccc(Cl)c([N+](=O)[O-])c2)c1`, the figure is 97.8% (active).
Take `COC(=O)c1cccc(Cl)c1C(=O)c1ccc(C)cc1C`: the growth inhibition is -9.1%.
As for `CNC(=O)n1c(N)nc(-c2ccccc2)c1-c1ccccc1`, the growth inhibition is 18.4%.
Regarding `Cc1ccc(C(C)C)c(O)c1NC(=S)N/N=C\c1cc(Cl)ccc1O`, the growth inhibition is -13.9%.
Turning to `COc1cc(Br)c(C=Nc2cccc3cc(OC)c(OC)cc23)cc1OC`, the growth inhibition was -9.9%.
Then `NNC(=O)CNC(=O)c1ccccc1`, with -10.9%.
For `O=S(=O)(O)C(Cc1nc2ccccc2[nH]1)S(=O)(=O)OCCC1S(=O)(=O)OCCOS1(=O)=O` (stereo not given), the growth inhibition was 29.5%.
With `Cc1ncc([N+](=O)[O-])n1CCN(C)CCCCn1ccnc1[N+](=O)[O-]`, the growth inhibition is -5%.
Consider `Cc1oc([N+](=O)[O-])cc1C(=O)O`, for which the growth inhibition was -1.65%.
For `Cc1ccccc1C(=O)OCCBr`, the growth inhibition was 4.15%.
For the compound `Cc1cccc(C(=O)NCCN(C)C)c1[N+](=O)[O-]`, the growth inhibition is 1.2%.
On to `NC(CO)C(=O)NCCS(=O)(=O)O` (stereo not given), for which the growth inhibition is -3.7%.
As for `CC(C)CCCC(C)C1CCC2C3C(=O)C=C4C=CCCC4(C)C3CCC12C` (stereo not given), the figure is 34.1%; as for `CCOC1(COP(=O)(OCc2ccccc2)OCc2ccccc2)COC(COP(=O)(OCc2ccccc2)OCc2ccccc2)(OCC)CO1` (stereo not given), -16.2%.
On to `CCC[N+]1([O-])CCOCC1`, for which the growth inhibition was -5.55%.
With `CC12CCC(=O)C=C1CCC1C2CCC2(C)C(C(=O)Cn3c(=O)[nH]cc(F)c3=O)CCC12` (stereo not given), the growth inhibition was 25.9%.
`C=CCOCn1ccc(NC(=O)c2ccccc2)nc1=O`: the growth inhibition was -37%.
Then `O=C(O)c1ccc(N2C(=O)c3ccccc3C2=O)cc1`, with 1.95%; and `CCN(CC)CCC1(C(N)=O)Cc2ccccc2N(CC)c2ccccc21` (stereo not given), with 8.7%; and `Cn1c(=O)c2c(nc3n(C)c(=O)c4ccccc4n23)n(C)c1=O`, with -8.15%.
Turning to `C=CCOc1cc(=O)[nH]c2ccccc12`, the growth inhibition was -0.9%.
Consider `CCCCCCOC(=O)/C=C1/OC(=O)c2ccccc21`, for which the growth inhibition is 2.15%.
Then `O=C1N(O)C2(C=CCCC2)/C(=N/O)C12CCCCC2` (stereo not given), with -0.9%; and `O=C1C=CC(c2ccccc2)(c2ccccc2)O1`, with -15.3%; and `Nc1cc(C(F)(F)F)cc(C(F)(F)F)c1`, with -0.85%.
Take `CC(O)(C(=O)c1ccccc1)c1ccccc1` (stereo not given): the growth inhibition is -16.4%.
Then `CCC(SC)C(=O)N(C)c1ccccc1` (stereo not given), with 1.25%.
Then `Cc1c(C)c2ccc(OCC(O)COC(C)C)c(C)c2oc1=O` (stereo not given), with -2.15%; and `COc1ccc(COC(=O)Nc2cccc(Cl)c2)cc1OC`, with 20.1%.
`CC(=O)/C(=C/c1ccco1)CC(=O)O`: the growth inhibition is -12.9%.
As for `CCOC(=O)c1c(C)c2c(n1C)CCC(CCC(C)=O)C2=O` (stereo not given), the figure is -0.4%.
`Cc1cn(CCCn2cnc3c(N)ncnc32)c(=O)[nH]c1=O`: the growth inhibition was -9.55%.
